Experimental data from the supplement of paper PMC3545927.
Some of the results follow. No count for the full screen is at hand.

Molecular target: furin, P09958
Assay: furin cleavage Z-score vs untreated control; higher = more cleavage, active = 3.5 or more, inactive = 1 or less, 8 variable residues between constant flanks
How it was run: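 Magnetic beads held 8-mer peptides by the N-terminus, each fused to a cDNA oligonucleotide, and purified furin was added for 7.5, 15 or 30 min. Released DNA was sequenced after PCR adapter tagging. The cleavage Z-score is the log count relative to furin-free reactions, lowess-adjusted and divided by median absolute deviation.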
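Note: purified furin at 1:10 enzyme:substrate in 50 mM HEPES pH 7.5.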

furin, P09958, sequence (P09958 whole entry): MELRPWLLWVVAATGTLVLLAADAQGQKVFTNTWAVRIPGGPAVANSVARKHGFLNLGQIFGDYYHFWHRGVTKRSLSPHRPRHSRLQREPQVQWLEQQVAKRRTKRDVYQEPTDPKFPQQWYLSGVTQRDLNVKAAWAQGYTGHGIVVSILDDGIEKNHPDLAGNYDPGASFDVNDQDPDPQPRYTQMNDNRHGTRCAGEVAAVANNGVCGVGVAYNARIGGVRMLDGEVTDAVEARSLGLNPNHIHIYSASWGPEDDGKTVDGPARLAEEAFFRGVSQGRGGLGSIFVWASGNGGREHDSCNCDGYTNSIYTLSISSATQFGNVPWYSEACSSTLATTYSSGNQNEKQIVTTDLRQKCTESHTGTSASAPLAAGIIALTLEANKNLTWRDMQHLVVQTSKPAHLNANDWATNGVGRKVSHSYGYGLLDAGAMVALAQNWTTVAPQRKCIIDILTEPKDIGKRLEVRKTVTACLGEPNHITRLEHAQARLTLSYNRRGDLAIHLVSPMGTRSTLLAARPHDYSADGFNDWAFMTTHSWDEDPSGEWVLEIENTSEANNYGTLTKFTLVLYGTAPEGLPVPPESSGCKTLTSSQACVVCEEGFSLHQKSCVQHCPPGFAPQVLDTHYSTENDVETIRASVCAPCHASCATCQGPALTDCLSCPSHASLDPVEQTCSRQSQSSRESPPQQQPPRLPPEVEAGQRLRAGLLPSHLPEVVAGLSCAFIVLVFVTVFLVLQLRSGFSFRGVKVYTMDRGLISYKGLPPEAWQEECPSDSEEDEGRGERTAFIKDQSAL

## CATQGCNCSIAGNASASA [HC311]
7.5 min
  furin cleavage Z-score: -0.897 (inactive)
15 min
  furin cleavage Z-score: -0.922 (inactive)
30 min
  furin cleavage Z-score: -0.937 (inactive)

## CARMDRVKKEAGNASASA [FS-953]
7.5 min
  furin cleavage Z-score: 0.785 (inactive)
15 min
  furin cleavage Z-score: 2.5
30 min
  furin cleavage Z-score: 3.22

## CAGKGRKYREAGNASASA [FS-125]
7.5 min
  furin cleavage Z-score: 8.32 (active)
15 min
  furin cleavage Z-score: 9.76 (active)
30 min
  furin cleavage Z-score: 7.89 (active)

## CAVMGRMKREAGNASASA [FS-892]
7.5 min
  furin cleavage Z-score: 13 (active)
15 min
  furin cleavage Z-score: 13.9 (active)
30 min
  furin cleavage Z-score: 9.25 (active)

## CARPRRTKKTAGNASASA [DV3]
7.5 min
  furin cleavage Z-score: 0.136 (inactive)
15 min
  furin cleavage Z-score: 1.59
30 min
  furin cleavage Z-score: 1.15

## CARKRRAKREAGNASASA [FS-1650]
7.5 min
  furin cleavage Z-score: 13 (active)
15 min
  furin cleavage Z-score: 13.6 (active)
30 min
  furin cleavage Z-score: 9.6 (active)

## CAGDGRSYRGAGNASASA [FS-529]
7.5 min
  furin cleavage Z-score: -0.56 (inactive)
15 min
  furin cleavage Z-score: -0.653 (inactive)
30 min
  furin cleavage Z-score: -0.179 (inactive)

## CARPRRMKREAGNASASA [FS-710]
7.5 min
  furin cleavage Z-score: 12.1 (active)
15 min
  furin cleavage Z-score: 12.6 (active)
30 min
  furin cleavage Z-score: 8.41 (active)

## CAEVVTSYWVAGNASASA [HC2209]
7.5 min
  furin cleavage Z-score: -1.41 (inactive)
15 min
  furin cleavage Z-score: -1.3 (inactive)
30 min
  furin cleavage Z-score: -1.27 (inactive)

## CADLVGWPAPAGNASASA [HC714]
7.5 min
  furin cleavage Z-score: -0.648 (inactive)
15 min
  furin cleavage Z-score: -0.464 (inactive)
30 min
  furin cleavage Z-score: -1.65 (inactive)

## CAYHVTNDCPAGNASASA [HC261]
7.5 min
  furin cleavage Z-score: -0.934 (inactive)
15 min
  furin cleavage Z-score: -0.574 (inactive)
30 min
  furin cleavage Z-score: -0.88 (inactive)

## CAKKWRMKREAGNASASA [FS-809]
7.5 min
  furin cleavage Z-score: 12.2 (active)
15 min
  furin cleavage Z-score: 12.8 (active)
30 min
  furin cleavage Z-score: 10.8 (active)

## CAGRLRPLRDAGNASASA [FS-164]
7.5 min
  furin cleavage Z-score: 6.08 (active)
15 min
  furin cleavage Z-score: 7.11 (active)
30 min
  furin cleavage Z-score: 5.86 (active)

## CALQGRSSRDAGNASASA [FS-357]
7.5 min
  furin cleavage Z-score: 0.94 (inactive)
15 min
  furin cleavage Z-score: 1.14
30 min
  furin cleavage Z-score: 2.12

## CAAFGRRRRDAGNASASA [FS-639]
7.5 min
  furin cleavage Z-score: 6.8 (active)
15 min
  furin cleavage Z-score: 6.94 (active)
30 min
  furin cleavage Z-score: 5.25 (active)

## CAGQPRRSRDAGNASASA [FS-430]
7.5 min
  furin cleavage Z-score: 8.53 (active)
15 min
  furin cleavage Z-score: 9.91 (active)
30 min
  furin cleavage Z-score: 6.63 (active)

## CASWLRDIWDAGNASASA [HC1148]
7.5 min
  furin cleavage Z-score: -1.29 (inactive)
15 min
  furin cleavage Z-score: -0.331 (inactive)
30 min
  furin cleavage Z-score: 0.22 (inactive)

## CAPPPRRTRDAGNASASA [FS-840]
7.5 min
  furin cleavage Z-score: 7.22 (active)
15 min
  furin cleavage Z-score: 7.26 (active)
30 min
  furin cleavage Z-score: 5.47 (active)

## CAPWQRVDRDAGNASASA [FS-843]
7.5 min
  furin cleavage Z-score: -0.541 (inactive)
15 min
  furin cleavage Z-score: 0.153 (inactive)
30 min
  furin cleavage Z-score: -0.511 (inactive)

## CAASCRPLTDAGNASASA [HC389]
7.5 min
  furin cleavage Z-score: -0.403 (inactive)
15 min
  furin cleavage Z-score: -0.436 (inactive)
30 min
  furin cleavage Z-score: 0.514 (inactive)

## CANHLTPLRDAGNASASA [HC636]
7.5 min
  furin cleavage Z-score: -0.625 (inactive)
15 min
  furin cleavage Z-score: -0.983 (inactive)
30 min
  furin cleavage Z-score: -0.425 (inactive)

## CAVYCCSMSYAGNASASA [HC2009]
7.5 min
  furin cleavage Z-score: -0.694 (inactive)
15 min
  furin cleavage Z-score: -1.09 (inactive)
30 min
  furin cleavage Z-score: -1.22 (inactive)

## CATTPCSGSQAGNASASA [HC1942]
7.5 min
  furin cleavage Z-score: -0.135 (inactive)
15 min
  furin cleavage Z-score: -0.54 (inactive)
30 min
  furin cleavage Z-score: -2.05 (inactive)

## CALTRRMRRDAGNASASA [FS-177]
7.5 min
  furin cleavage Z-score: 14 (active)
15 min
  furin cleavage Z-score: 14.8 (active)
30 min
  furin cleavage Z-score: 9.72 (active)

## CAFQRRMAGMAGNASASA [FS-1671]
7.5 min
  furin cleavage Z-score: -0.225 (inactive)
15 min
  furin cleavage Z-score: -0.266 (inactive)
30 min
  furin cleavage Z-score: 0.306 (inactive)

## CARHIRRRRDAGNASASA [FS-1158]
7.5 min
  furin cleavage Z-score: 10.5 (active)
15 min
  furin cleavage Z-score: 10.7 (active)
30 min
  furin cleavage Z-score: 6.88 (active)

## CARHIRLVLKAGNASASA [FS-2937]
7.5 min
  furin cleavage Z-score: -1.39 (inactive)
15 min
  furin cleavage Z-score: -0.583 (inactive)
30 min
  furin cleavage Z-score: -0.338 (inactive)

## CADRRRRRRDAGNASASA [FS-647]
7.5 min
  furin cleavage Z-score: 7.06 (active)
15 min
  furin cleavage Z-score: 7.21 (active)
30 min
  furin cleavage Z-score: 4.92 (active)

## CAFQRRRRRDAGNASASA [FS-906]
7.5 min
  furin cleavage Z-score: 11.2 (active)
15 min
  furin cleavage Z-score: 12 (active)
30 min
  furin cleavage Z-score: 8.45 (active)

## CASRMREDRDAGNASASA [FS-871]
7.5 min
  furin cleavage Z-score: -0.996 (inactive)
15 min
  furin cleavage Z-score: -0.456 (inactive)
30 min
  furin cleavage Z-score: 1.09

## CAMCTTPCSGAGNASASA [HC1946]
7.5 min
  furin cleavage Z-score: 0.117 (inactive)
15 min
  furin cleavage Z-score: 1.58
30 min
  furin cleavage Z-score: 0.427 (inactive)

## CAEVPCHRVSAGNASASA [HC2390]
7.5 min
  furin cleavage Z-score: 2.12
15 min
  furin cleavage Z-score: 0.773 (inactive)
30 min
  furin cleavage Z-score: 2

## CAEPTTPCSGAGNASASA [HC1979]
7.5 min
  furin cleavage Z-score: -1.55 (inactive)
15 min
  furin cleavage Z-score: -0.645 (inactive)
30 min
  furin cleavage Z-score: -0.627 (inactive)

## CAWTTQGCNCAGNASASA [HC310]
7.5 min
  furin cleavage Z-score: 0.795 (inactive)
15 min
  furin cleavage Z-score: -2.96 (inactive)
30 min
  furin cleavage Z-score: -0.152 (inactive)

## CAWEMEECSQAGNASASA [HC1788]
7.5 min
  furin cleavage Z-score: 1.14
15 min
  furin cleavage Z-score: 0.864 (inactive)
30 min
  furin cleavage Z-score: -0.48 (inactive)

## CATRGERCDLAGNASASA [HC484]
7.5 min
  furin cleavage Z-score: -0.0552 (inactive)
15 min
  furin cleavage Z-score: 1.25
30 min
  furin cleavage Z-score: 1.03

## CAEHVVCCSMAGNASASA [HC2135]
7.5 min
  furin cleavage Z-score: 0.471 (inactive)
15 min
  furin cleavage Z-score: -0.688 (inactive)
30 min
  furin cleavage Z-score: 1.47

## CAVVCCSMSTAGNASASA [HC2098]
7.5 min
  furin cleavage Z-score: 0.887 (inactive)
15 min
  furin cleavage Z-score: -0.156 (inactive)
30 min
  furin cleavage Z-score: 0.445 (inactive)

## CATTDRRRRDAGNASASA [FS-101]
7.5 min
  furin cleavage Z-score: 9.9 (active)
15 min
  furin cleavage Z-score: 8.9 (active)
30 min
  furin cleavage Z-score: 5.67 (active)

## CALAFRRRRDAGNASASA [FS-346]
7.5 min
  furin cleavage Z-score: 7.62 (active)
15 min
  furin cleavage Z-score: 8.27 (active)
30 min
  furin cleavage Z-score: 6.14 (active)

## CAGRPRRRRDAGNASASA [FS-432]
7.5 min
  furin cleavage Z-score: 11.8 (active)
15 min
  furin cleavage Z-score: 13.5 (active)
30 min
  furin cleavage Z-score: 9.18 (active)

## CAYGCRRRRDAGNASASA [FS-737]
7.5 min
  furin cleavage Z-score: 9.65 (active)
15 min
  furin cleavage Z-score: 10.6 (active)
30 min
  furin cleavage Z-score: 8.47 (active)

## CAGRPRSRKIAGNASASA [FS-657]
7.5 min
  furin cleavage Z-score: -0.514 (inactive)
15 min
  furin cleavage Z-score: -1.38 (inactive)
30 min
  furin cleavage Z-score: 0.291 (inactive)

## CAWAHNGLRDAGNASASA [HC640]
7.5 min
  furin cleavage Z-score: 0.594 (inactive)
15 min
  furin cleavage Z-score: 0.97 (inactive)
30 min
  furin cleavage Z-score: -0.0784 (inactive)
